Shown are actives, neighbours in structure and some others; about 2.4% of the full set was active somewhere.
Cruzain Triton: blocks cruzain activity in presence of Triton detergent. purified cruzain, Z-FR-AMC fluorescence, 0.01% Triton. Potency, µM, usual class: inhibitors. 200,000 compounds, 0.43% hits. P25779; note: nearly all actives have a fitted effect of over 40% in size
Target sequence (P25779 123-467 limits assumed): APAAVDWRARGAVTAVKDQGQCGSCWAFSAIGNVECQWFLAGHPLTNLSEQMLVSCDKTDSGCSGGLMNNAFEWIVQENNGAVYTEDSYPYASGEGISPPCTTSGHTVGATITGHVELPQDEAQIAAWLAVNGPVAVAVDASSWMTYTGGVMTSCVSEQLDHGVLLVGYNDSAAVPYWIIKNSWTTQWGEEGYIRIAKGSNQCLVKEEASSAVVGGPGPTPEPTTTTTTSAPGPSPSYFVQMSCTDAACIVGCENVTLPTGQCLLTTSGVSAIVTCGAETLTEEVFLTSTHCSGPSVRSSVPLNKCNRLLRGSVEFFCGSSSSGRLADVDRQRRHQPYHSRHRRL
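In this qHTS format, compounds are incubated with 1.5 nM cruzain for 15 min at room temperature before 2 uM Z-FR-AMC is added. Release of AMC is followed at 360/450 nm, and progress is taken as the 60 s fluorescence difference.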
Cruzain inh noDet: blocks cruzain activity in detergent-free assay; AID 1476; P25779; purified cruzain, Z-FR-AMC fluorescence, no detergent; Potency, µM, usual class: inhibitors; 200,000 compounds, 2.3% hits; note: nearly all actives have a fitted effect of over 40% in size
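Detergent-free condition (0.00005% Triton X-100) in acetate buffer pH 5.5 with DTT. 1.5 nM enzyme and compound were pre-mixed 15 min, then 2 uM Z-FR-AMC substrate added; reaction progress from fluorescence change between first and third reads (60 s).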
Each line names hits and unclear results; the compound was inactive in the other large screens. Calls come from the whole dose curve; as a rule, active = well fitted curve in the direction sought with a large enough effect; inconclusive = small, poorly fitted or top-dose-only effect, or another doubt; inactive = no such curve, though single readings can be large; an effect the other way counts as inactive or inconclusive.

O=C(Nc1ccc(F)cc1F)c1ccc(COc2c(F)c(F)cc(F)c2F)o1	none
Cc1ccc(CNc2nc(N)c([N+](=O)[O-])c(NCc3ccccc3)n2)cc1	Cruzain inh noDet inconclusive
CCCCSc1nc2c(cnn2-c2ccc(C)c(C)c2)c(=O)[nH]1	Cruzain inh noDet 20µM
COc1ccc(CCNC(=O)CCCn2c(=O)c3ccccc3n(CC(=O)Nc3cccc(C)c3)c2=O)cc1OC	Cruzain inh noDet inconclusive
N#Cc1cccc(-n2c(-c3ccccc3)nnc2-c2ccccc2)c1C#N	Cruzain inh noDet inconclusive
COC(=O)c1sc(-c2ccccc2)cc1NC(=O)Nc1ccc(Cl)cc1	Cruzain inh noDet inconclusive
CCOc1ccc(S(=O)(=O)Nc2ccc3c(c2)c(C(C)=O)c(C)n3S(=O)(=O)c2ccc(OCC)cc2)cc1	Cruzain inh noDet inconclusive
CCSc1nnc(NC(=O)COc2ccccc2)s1	Cruzain inh noDet inconclusive
C=C1c2ccccc2O[C@H](C(=O)OCC)C1OC (mixture of isomers)	none
Cc1c(C(=O)OCc2ccccc2)[nH]c2c1C(=O)CC(c1ccc(C(C)(C)C)cc1)C2 (stereo unspecified)	none
COc1ccc2c(CNCc3ccco3)c(C(=O)O)n(Cc3ccc(F)cc3Cl)c2c1	none
O=C(Cc1c(O)c2ccccc2[nH]c1=O)N(Cc1ccccc1)Cc1ccccc1	none
CC(C)(C)OC(=O)C1=NOC2(C=CC(=O)C=C2)C1	none
CC[N+](=O)[O-]	none
CCn1cc(C(=O)N2CCN(c3cccc(Cl)c3)CC2)c(=O)c2cc(S(=O)(=O)N3CCOCC3)ccc21	Cruzain inh noDet inconclusive
O=C(CNC(=O)c1ccccc1)NCCc1nc2ccccc2[nH]1	none
CC(=O)OCC(=O)[C@@]1(O)CCC2C3C[C@H](C)C4=CC(=O)C=CC4(C)C3C(O)CC21C (stereo partly specified)	none
CCOc1ccc(-c2nnc(SCC(=O)Nc3cc(F)ccc3F)o2)cc1	Cruzain inh noDet 10µM
COc1ccc(C2=C(CN(C)C)C(c3ccccc3)c3ccccc3O2)cc1 (stereo unspecified)	none
CCOC(=O)c1cccc(Nc2ccc3cc(S(=O)(=O)N4CCCCC4)ccc3n2)c1	Cruzain inh noDet 25.1µM
CC1(C)CC2CC(C)(CN2C(=O)COC(=O)CNC(=O)c2ccc(Cl)c(Cl)c2)C1 (stereo unspecified)	Cruzain Triton 7.9µM, Cruzain inh noDet 7.9µM
COc1ccc(CNC(=O)CCc2c(C)nn(-c3ccc(N4CCCC4)nn3)c2C)c(OC)c1	none
O=C(NCc1ccco1)c1nc2ccccc2s1	none
COc1cccc(NC(=O)CSc2nc3c(c(-c4ccco4)c2C#N)CCCC3)c1	Cruzain inh noDet 6.31µM
CSc1nc(N2CCN(CCO)CC2)c2sc3nc(-c4ccco4)c4c(c3c2n1)CCC4	none
O[C@@H](c1cc([C@@]23C[C@H]4CC[C@@H]2C[C@H](C4)C3)nc2c(Cl)cc(Cl)cc12)C1CCCCN1 (stereo partly specified)	none
O=C(NCc1ccco1)c1ccc2c(c1)N(Cc1ccccc1)C(=O)c1ccccc1S2	Cruzain inh noDet inconclusive
CC(=O)Cc1nsc(NC(=O)c2ccc(-c3cccc(C(F)(F)F)c3)o2)n1	none
O=C(NC(=S)Nc1ccc(N2CCOCC2)c(Cl)c1)c1cncc(Br)c1	none
Cc1ccc(-c2csc(-c3c(N)c(C(=O)c4ccc5c(c4)OCO5)n4ccccc34)n2)cc1	Cruzain inh noDet inconclusive
O=C(CSc1nnc(NC(=O)c2ccccc2Cl)s1)Nc1ccc2c(c1)oc1ccccc12	Cruzain inh noDet 3.98µM
Cc1cc(C)cc(OCc2ccc(C(=O)O)o2)c1	none
N#CC1(Cc2ccc([N+](=O)[O-])cc2)c2ccccc2C=CN1C(=O)c1ccccc1 (stereo unspecified)	Cruzain inh noDet 25.1µM
CCOC(=O)c1cc(-c2ccccc2)n(-c2cccc(C(=O)Nc3ccc(F)c(F)c3)c2)c1C	Cruzain inh noDet 20µM
COc1cc(/C=C(\C#N)c2nc3ccccc3[nH]2)cc(Br)c1OCc1ccccc1	Cruzain inh noDet inconclusive
COc1ccc(/C=N/OCc2nc3c4c(ncn3n2)Oc2ccc3ccccc3c2C4c2ccccc2)cc1 (stereo unspecified)	Cruzain inh noDet 1.6µM
CS(=O)(=O)O[C@H]1CN2CCC1CC2	none
COc1ccc(C(=S)N2CCNCC2)cc1	none
C/C(=N/NC(N)=S)c1ccccc1[N+](=O)[O-]	Cruzain Triton 15.8µM, Cruzain inh noDet 12.6µM
COc1ccc(-c2c3c([nH]c(=S)c2C#N)CCC3)cc1	Cruzain inh noDet 16µM
CC(=O)OCC1OC(Oc2cc(OC(C)=O)c3c(=O)cc(-c4ccc(OC(C)=O)c(OC(C)=O)c4)oc3c2)C(OC(C)=O)C(OC(C)=O)C1OC(C)=O (stereo unspecified)	Cruzain inh noDet inconclusive
O=C1N/C(=N\N=C\c2cccs2)SC1Cc1cccc(Cl)c1 (stereo unspecified)	Cruzain inh noDet inconclusive
CCOc1ccccc1NC(=O)c1ccccc1-c1nc(-c2ccccc2)no1	none
O=C(/C=C/c1ccc2c(c1)OCO2)Nc1nc(-c2ccc(F)cc2F)cs1	Cruzain inh noDet 7.94µM
